An excerpt weighted towards active compounds, which were near 3.5% of everything screened.
FBW7 act: FBW7 E3 ligase activators, primary screen, biochemical, AlphaScreen, human. F-box/WD repeat-containing protein 7 (Homo sapiens), Q969H0. AlphaScreen FBW7–phospho-cyclin E peptide binding, activator screen. normalized activity (activation), % at 26.1 µM. actives 0.13% (n = 650,000). AID 1259310, 2017; in the data active = normalized activity above about 1.9%;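 also: purified mutant Fbw7 with reduced substrate affinity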
MITF primary: MITF inhibitors, primary screen, biochemical, AlphaScreen, human. inhibition, % at 2.6 µM. actives 0.91% (n = 650,000). AlphaScreen MITF homodimerization, bead proximity signal; in the data active = inhibition above about 50%;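 also: 0% = vehicle wells with protein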
Target sequence (O75030 whole entry, looked up): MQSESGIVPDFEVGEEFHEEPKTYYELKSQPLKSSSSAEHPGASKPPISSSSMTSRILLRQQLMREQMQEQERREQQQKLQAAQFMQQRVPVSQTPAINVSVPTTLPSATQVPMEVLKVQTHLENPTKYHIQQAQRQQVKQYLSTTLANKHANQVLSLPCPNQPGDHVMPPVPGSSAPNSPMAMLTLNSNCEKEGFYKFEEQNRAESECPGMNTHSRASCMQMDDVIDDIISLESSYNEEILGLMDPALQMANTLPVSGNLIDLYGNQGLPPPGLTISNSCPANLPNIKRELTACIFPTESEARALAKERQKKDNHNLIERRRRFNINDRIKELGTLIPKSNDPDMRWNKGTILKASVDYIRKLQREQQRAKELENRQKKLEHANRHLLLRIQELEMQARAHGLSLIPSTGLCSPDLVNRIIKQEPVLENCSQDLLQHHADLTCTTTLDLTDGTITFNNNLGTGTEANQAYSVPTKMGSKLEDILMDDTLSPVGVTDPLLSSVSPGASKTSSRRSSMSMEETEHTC
TEAD-YAP inh: TEAD-YAP interaction inhibition, primary screen, TEAD-YAP interaction inhibitor project, luminescence, HEK-TIYL cells; TEAD-Gal4/YAP UAS-luciferase luminescence; inhibition, % at 9.12 µM; actives 1.4% (n = 640,000); AID 1259422, 2018; in the data active = inhibition above about 32%;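 also: 0% = median of test compound wells and 100% = reference inhibitor wells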
GPR151 ag: activators of human GPR151, primary screen, cell-based, PathHunter beta-arrestin, luminescence | G-protein coupled receptor 151 (Homo sapiens), Q8TDV0 | PathHunter beta-arrestin GPR151 cells | activation, % at 11.2 µM | actives 1% (n = 650,000); in the data active = activation above about 4.9%;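 also: 0% = median of compound wells and 100% = cells with positive control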
GPR151 confirm: GPR151 activators, triplicate retest, confirmation, cell-based, PathHunter beta-arrestin, luminescence. shares compounds with GPR151 ag. GPR151 PathHunter beta-arrestin cells, 90 min; % of EA-reagent control over plate median. activation, % at 11.2 µM. 6,700 tested, under 10 active. AID 1508609, 2020;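 active = mean percent activation across replicates above the confirmation screen cutoff of 4.91%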
GPR119 ag: GPR119 activators in beta-arrestin cells, counter-screen for GPR151 activator project, cell-based, PathHunter beta-arrestin, luminescence, triplicate; actives 0.3% (n = 6,700); 90 min; 0 = compound-well median, 100 = enzyme-acceptor control; activation, % at 11.2 µM; AID 1508611, 2020; shares compounds with GPR151 ag;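 active = mean percent activation in the counterscreen above 29.09%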;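 also: counterscreen on off-target GPR119 to flag nonselective hits from the GPR151 activator screen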
An asterisk follows results filed as active; / = no result shown; ! = repeats disagree.

SMILES	FBW7 act	MITF primary	TEAD-YAP inh	GPR151 ag	GPR151 confirm	GPR119 ag
COc1ccc(C(=O)c2sc3nc(C)cc(-c4cccs4)c3c2N)cc1OC	0	-17	-5	6.9*	-1	9
COc1cccc(OCCn2cncn2)c1	1	11	4	-1	/	/
O=C(COc1ccc(F)cc1)Nc1ccc(Cl)cn1	0	0	-33	18*	0	-8
Cc1ccc(S(=O)(=O)NC(=O)c2ccc(I)cc2)cc1	0	0	3	-1	/	/
O=C(COc1ccc(Cl)cc1Br)N/N=C/c1cc([N+](=O)[O-])ccc1O	0	-5	-4	5.1*	1	11
O=C(NCCc1c[nH]c2ccccc12)C12CC3CC(CC(O)(C3)C1)C2	0	6	-11	7.6*	0	-1
COc1cc(/C=C2/C(=O)NC(=O)N(c3ccc(Cl)cc3)C2=O)cc(OC)c1O	0	12	4	16*	0	12
CSc1ccccc1C(=O)Nc1ccc2c(c1)CC(=O)N2	0	6	6	5.3*	0	-3
Nc1cccc(C(=O)OCC(=O)NC2CCCc3ccccc32)c1 (stereo not drawn)	0	4	9	5.2*	-1	-2
O=C(NCc1ccccc1)c1cccnc1Nc1ccc(F)cc1	0	-2	5	0	/	/
O=C(N/N=C/c1cc2c(cc1Br)OCO2)c1cc2ccccc2cc1O	0	-3	-1	0	/	/
Cc1[nH][nH]c(=O)c1C(c1cccs1)c1c(C)[nH][nH]c1=O	0	-17	3	4	/	/
C/C(CC(=O)Nc1ccc2c(c1)OCCO2)=N\NC(=O)C(c1ccccc1)c1ccccc1	0	11	6	5.1*	0	-5
COC(=O)COc1ccc(CNC2CCCCCCC2)cc1	0	0	3	5.4*	0	4
O=C(Nc1cccc(C(=O)N2CCN(c3ccc(F)cc3)CC2)c1)c1ccccc1	1	-5	2	5.6*	1	0
O=c1c2ccccc2[nH]c(=S)n1Cc1ccccn1	0	2	-2	2	/	/
COC(=O)c1ccc(/C=N/NC(=O)c2cc3ccccc3cc2O)cc1	1	15	21	-2	/	/
CCCc1cc(C(=O)NC(C)CC)no1 (stereo not drawn)	0	-8	-23	-1	/	/
Cn1nccc1Nc1nc(C(=O)NCc2cccc(C(F)(F)F)c2)cs1	0	20	-9	8.7*	0	-2
Cc1ccc(NC(=O)CCNc2c(N3CCCC3)c(=O)c2=O)cc1Cl	0	-5	2	12*	1	-4
O=C1/C(=c2\sc3nc4ccccc4n3c2=O)c2ccccc2N1Cc1ccccc1	0	0	-9	7.2*	0	-12
CC1=C(C(=O)OCc2ccccc2)C(c2cn(-c3ccccc3)nc2-c2ccc(C)cc2)C(C(=O)OCc2ccccc2)=C(C)N1	0	12	-9	1	/	/
CC(C)N(CCNc1ncnc2nc(Nc3nccc4ccccc34)[nH]c12)C(C)C	0	9	-3	6.1*	0	-5
Cc1nc2c(C(=O)NC3CCCCC3)cnn2c(C)c1Cc1ccc(F)cc1	0	-2	-10	5.0*	0	-9
CC1CCC(C(C)C)C(OC(=O)CSc2nnnn2C)C1 (stereo not drawn)	0	-13	-4	0	/	/
CN(C)c1cccc(C(=O)Nc2nccs2)c1	0	3	-38	-1	/	/
C=CCOC(=O)c1[nH]c2c(c1C)C(=O)CC(c1ccc(OC)c(OC)c1)C2 (stereo not drawn)	0	17	3	0	/	/

Compound activity deposited in PubChem by The Scripps Research Institute Molecular Screening Center.
